In PubChem BioAssay (NCATS):
Where “and” joins values, the source holds several entries; their conditions need not be identical. Equal entries are not always repeated. Inconclusive results are not listed. Where a call stands in place of a potency, no number is given. Calls of active or inactive are those of the source. Calls come from the whole dose curve; as a rule, active = well fitted curve in the direction sought with a large enough effect; inconclusive = small, poorly fitted or top-dose-only effect, or another doubt; inactive = no such curve, though single readings can be large; an effect the other way counts as inactive or inconclusive.

Legend:
MCC-13 = assay: qHTS assay to identify novel small-molecules to repurpose for Merkel cell carcinoma treatment (AID 1296009); settings: MCC and control cell lines, CellTiter-Glo viability, 72 h; series mostly up to 46 µM; note: nearly all actives have a fitted effect of over 60% in size
Outline: (§1)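 Cells were incubated with compound for 72 hr at 37 degree celsius before CellTiter-Glo addition. Luminescence was normalized with no-cell wells as full cytotoxicity and DMSO as baseline.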

MKL-1 = assay: as above; settings: MCC and control cell lines, CellTiter-Glo viability, 72 h; series mostly up to 46 µM
Outline: as §1

MKL-2 = assay: as above; settings: MCC and control cell lines, CellTiter-Glo viability, 72 h; series mostly up to 46 µM
Outline: as §1

UISO = assay: as above; settings: MCC and control cell lines, CellTiter-Glo viability, 72 h; series mostly up to 46 µM
Outline: as §1

WaGa = assay: as above; settings: MCC and control cell lines, CellTiter-Glo viability, 72 h; series mostly up to 46 µM
Outline: as §1

C33A = assay: Primary qHTS to identify gynecologic anti-cancer compounds using libraries of approved drugs and bioactive compounds (AID 1345084); settings: Gynecologic cancer cell panel viability, ATPlite luminescence, 48 h; series mostly up to 57.5 µM; note: nearly all actives have a fitted effect of over 55% in size
Outline: (§2)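 Cells, 1,000 per well, were allowed to settle for 16 h at 37 C before compound addition. Five concentrations were tested for 48 h, and viability was read by ATPlite luminescence after 15 min at room temperature.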

CAOV3 = assay: as above; settings: Gynecologic cancer cell panel viability, ATPlite luminescence, 48 h; series mostly up to 57.5 µM
Outline: as §2

CASKI = assay: as above; settings: Gynecologic cancer cell panel viability, ATPlite luminescence, 48 h; series mostly up to 57.5 µM
Outline: as §2

MCC-26 = assay: qHTS assay to identify novel small-molecules to repurpose for Merkel cell carcinoma treatment (AID 1296009); settings: MCC and control cell lines, CellTiter-Glo viability, 72 h; series mostly up to 46 µM; note: nearly all actives have a fitted effect of over 60% in size
Outline: as §1

NIH3T3 = assay: as above; settings: MCC and control cell lines, CellTiter-Glo viability, 72 h
Outline: as §1

[1] = at 44.8 µM (top of the series) unless noted
Potency is the fitted concentration of half-maximal effect.

SMILES	Potency (MCC-13)	Potency (MKL-1)	Potency (MKL-2)	Potency (UISO)	Potency (WaGa)	Potency (C33A)	Potency (CAOV3)	Potency (CASKI)	Potency (MCC-26)	outcome (NIH3T3; [1])	outcome (NIH3T3; at 17.4 µM (top of the series))	outcome (NIH3T3; at 44.8 µM (top of the series))
CC[C@@H](CO)NC(=O)[C@@H]1C=C2c3cccc4[nH]cc(c34)C[C@H]2N(C)C1	inactive	inactive	inactive	inactive	inactive	inactive	inactive	inactive	–	–	–	–
NCC(O)c1ccc(O)cc1 (stereo unspecified)	inactive	inactive	inactive	inactive	inactive	inactive	inactive	inactive	–	–	–	–
Cc1sc2c(c1C)C(c1ccc(Cl)cc1)=N[C@@H](CC(=O)OC(C)(C)C)c1nnc(C)n1-2	–	5.9 µM (active)	264 nM (active)	–	2.35 µM (active)	–	–	–	–	–	–	–
Fc1ccc(C(OCCN2CCN(CCCc3ccccc3)CC2)c2ccc(F)cc2)cc1	–	9.44 µM (active)	23.5 µM (active) and 4.73 µM (active)	23.7 µM (active)	8.41 µM (active)	–	–	–	inactive	–	–	–
CC(CCc1ccccc1)NC(C)C(O)c1ccc(O)cc1 (stereo unspecified)	inactive	inactive	inactive	inactive	inactive	inactive	inactive	inactive	–	–	–	–
c1ccc2c(c1)OCC(C1=NCCN1)O2 (stereo unspecified)	–	26.6 µM (active)	5960 nM (active)	–	–	–	–	–	–	–	–	–
CC(O)(CS(=O)(=O)c1ccc(F)cc1)C(=O)Nc1ccc(C#N)c(C(F)(F)F)c1 (stereo unspecified)	–	–	4180 nM (active)	–	8.33 µM (active)	inactive	inactive	inactive	–	inactive	–	–
CO[C@]12CC[C@@]3(C[C@@H]1[C@](C)(O)C(C)(C)C)[C@@H]1Cc4ccc(O)c5c4[C@@]3(CCN1CC1CC1)[C@H]2O5	53.9 µM (active)	–	34000 nM (active)	24.1 µM (active)	–	–	–	–	–	–	–	–
C[C@@H]1[C@@H](C(=O)C[C@H]2O[C@@H]3O[C@]4(C)CC[C@@H]5[C@H](C)CC[C@@H]([C@H]2C)[C@@]35OO4)O[C@@H]2O[C@]3(C)CC[C@H]4[C@H](C)CC[C@@H]1[C@@]24OO3	–	14.8 µM (active)	662 nM (active)	0.372 µM (active)	2.64 µM (active)	–	–	–	inactive	–	–	–
c1ccc2c(c1)Nc1ccccc1S2	inactive	inactive	inactive	inactive	inactive	inactive	inactive	inactive	–	–	–	–
CCCN1CCC[C@@H]2Cc3nc(N)ncc3C[C@H]21	inactive	–	inactive	29.9 µM (active)	inactive	inactive	inactive	inactive	–	–	–	–
C[C@]12CCC(=O)C(O)=C1CC[C@@H]1[C@@H]2CC[C@]2(C)C(=O)CC[C@@H]12	inactive	inactive	inactive	inactive	inactive	inactive	inactive	inactive	–	–	–	–
C[C@@H]1O[C@@H](O[C@H]2C[C@@H](O)[C@]3(CO)[C@H]4[C@H](O)C[C@]5(C)[C@@H](C6=CC(=O)OC6)CC[C@]5(O)[C@@H]4CC[C@]3(O)C2)[C@H](O)[C@H](O)[C@H]1O	–	148 nM (active) and 119 nM (active)	118 nM (active)	83.3 nM (active) and 59.6 nM (active)	66.2 nM (active) and 59.6 nM (active)	100 nM (active) and 126 nM (active)	251 nM (active) and 199 nM (active)	562 nM (active) and 794 nM (active)	0.235 µM (active)	–	inactive	inactive
CNC(=O)c1ccc(N2C(=S)N(c3ccc(C#N)c(C(F)(F)F)c3)C(=O)C23CCC3)cc1F	inactive	inactive	inactive	inactive	inactive	inactive	inactive	inactive	–	–	–	–
O=C(O)C(=O)c1cn(Cc2ccccc2)c2ccc(-c3ccc(OC(F)(F)F)cc3)cc12	inactive	inactive	inactive	inactive	inactive	inactive	inactive	inactive	–	–	–	–
CC1NCCOC1c1ccccc1 (stereo unspecified)	inactive	inactive	inactive	inactive	inactive	inactive	–	inactive	–	–	–	–
C[C@]12CC[C@H]3[C@@H](CCC4=CC(=O)CC[C@@H]43)[C@@H]1CC[C@@H]2OC(=O)CCc1ccccc1	inactive	inactive	inactive	inactive	inactive	inactive	inactive	inactive	–	–	–	–

SMILES	Potency (MCC-13)	Potency (MKL-1)	Potency (MKL-2)	Potency (UISO)	Potency (WaGa)	Potency (C33A)	Potency (CAOV3)	Potency (CASKI)	Potency (MCC-26)	outcome (NIH3T3; [1])	outcome (NIH3T3; at 17.4 µM (top of the series))	outcome (NIH3T3; at 44.8 µM (top of the series))
CC1=C2C[C@@H]3[C@@H](CC=C4C[C@@H](O)CC[C@@]43C)[C@@H]2CC[C@]12O[C@H]1C[C@H](C)CN[C@H]1[C@H]2C	inactive	inactive	inactive	inactive	inactive	–	–	–	–	–	–	–
CC(C)(C)CC(C)(C)c1ccc(O)cc1	inactive	–	24300 nM (active)	inactive	34.4 µM (active)	inactive	inactive	inactive	–	inactive	–	–
Cc1ccc(-c2nc3ccc(C)cn3c2CC(=O)N(C)C)cc1	inactive	inactive	inactive	inactive	inactive	inactive	inactive	inactive	–	–	–	–
C[C@]12C/C(=C/O)C(=O)C[C@@H]1CC[C@@H]1[C@@H]2CC[C@@]2(C)[C@H]1CC[C@]2(C)O	inactive	–	–	–	–	inactive	inactive	inactive	–	–	–	–
CCOC(=O)C1(c2ccccc2)CCN(CCC(C#N)(c2ccccc2)c2ccccc2)CC1	inactive	inactive	–	–	–	inactive	inactive	inactive	–	–	–	–
N[C@@H](Cc1ccc(N(CCCl)CCCl)cc1)C(=O)O	–	2.66 µM (active) and 2.96 µM (active)	1.33 µM (active) and 469 nM (active)	13.3 µM (active) and 13.2 µM (active)	4.22 µM (active) and 5.26 µM (active)	inactive	–	–	–	–	–	–
COC[C@@H](NC(C)=O)C(=O)NCc1ccccc1	inactive	inactive	inactive	inactive	inactive	inactive	inactive	inactive	–	–	–	–
CCN(CC)CCN1C(=O)CN=C(c2ccccc2F)c2cc(Cl)ccc21	inactive	inactive	inactive	inactive	inactive	inactive	inactive	inactive	–	inactive	–	–
COC[C@H]1OC(=O)c2coc3c2[C@@]1(C)C1=C(C3=O)C2CCC(=O)[C@@]2(C)C[C@H]1OC(C)=O (stereo partly specified)	inactive	11.8 µM (active)	7430 nM (active)	inactive	8.33 µM (active)	inactive	inactive	inactive	–	–	–	–
C[C@H]1O[C@@H](O[C@H]2[C@@H](O)C[C@H](O[C@H]3[C@@H](O)C[C@H](O[C@H]4CC[C@@]5(C)[C@H](CC[C@@H]6[C@@H]5CC[C@]5(C)[C@@H](C7=CC(=O)OC7)CC[C@]65O)C4)O[C@@H]3C)O[C@@H]2C)C[C@H](O)[C@@H]1O	–	0.0473 µM (active)	23.7 nM (active)	–	0.0211 µM (active)	100 nM (active) and 89.1 nM (active)	316 nM (active) and 282 nM (active)	398 nM (active) and 794 nM (active)	–	–	–	–
Cc1ncc(CNC(=O)N(CCCl)N=O)c(N)n1	inactive	inactive	inactive	inactive	inactive	inactive	inactive	inactive	–	–	–	–
c1ccc(C2CC2)c(OCC2=NCCN2)c1	inactive	inactive	inactive	inactive	inactive	inactive	inactive	inactive	–	–	–	–
C[C@@H]1[C@@H](CC(C[C@H]2O[C@@H]3O[C@]4(C)CC[C@@H]5[C@H](C)CC[C@@H]([C@H]2C)[C@@]35OO4)C[S+](=O)([O-])c2ccc(COC(=O)N(C)C)cc2)O[C@@H]2O[C@]3(C)CC[C@H]4[C@H](C)CC[C@@H]1[C@@]24OO3 (stereo partly specified)	–	1.18 µM (active)	590 nM (active)	0.526 µM (active)	–	–	–	–	inactive	–	–	–
NCC1(CC(=O)O)CCCCC1	inactive	inactive	inactive	inactive	inactive	inactive	inactive	inactive	–	–	–	–
Clc1ccc(CCC(Cn2ccnc2)Sc2c(Cl)cccc2Cl)cc1 (stereo unspecified)	inactive	inactive	–	–	inactive	–	inactive	inactive	–	–	–	–
C=C(C)[C@H]1Cc2c(ccc3c2O[C@@H]2COc4cc(OC)c(OC)cc4[C@@H]2C3=O)O1	–	–	–	–	–	708 nM (active)	–	1.26 µM (active)	–	–	–	–
O=P1(NCCCl)OCCCN1CCCl (stereo unspecified)	inactive	inactive	inactive	inactive	inactive	inactive	inactive	inactive	–	–	–	–
